{
  "source": "PubChem BioAssay (EPA / NIEHS)",
  "note": "Active and inactive are the calls of the source. The calls were made as follows: active = hit-call score of the fitted dose curve at least 0.9, where 1 is the maximum; inactive = score below 0.9.",
  "data": [
    {"assay": "CCTE_Harrill_HTTr_Viability_MCF7: CCTE's 6-hour Cell Viability Assessment for the High-Throughput Transcriptomics (HTTr) Platform, in MCF-7 cells cultured in DMEM + 10% fetal bovine serum, Harrill Lab (AID 2284010)", "from_the_text": "This is a cell-based assay that evaluates cell viability using high content imaging to evaluate membrane integrity using propidium iodide dye exclusion in a 384 well format.One of seven assay components measured from the CCTE_Harrill_HTTr_Viability assay. This was part of a full screening experiment. This is a cell-based assay that evaluates cell viability in MCF-7 cells cultured in DMEM + 10% fetal bovine serum. High content imaging is used to evaluate membrane integrity using propidium iodide dye exclusion. Measurements are taken at 6 hours after chemical dosing in 384-well format.The assay component endpoint CCTE_Harrill_HTTr_Viability_MCF7 was analyzed with bidirectional fitting relation to DMSO as the negative control and baseline of activity. Using a type of viability reporter, gain-of-signal activity can be used to evaluate membrane integrity using propidium iodide dye exclusion to understand changes in cytotoxicity. To generalize the intended target to other relatable targets, this assay endpoint is annotated to cell cycle, where the subfamily is cytotoxicity.\nChemicals were tested in MCF7 cells in an eight point dilution series with a six hour exposure duration.", "values": [
      {"compound": "NC(N)=NC(N)=NCCc1ccccc1", "outcome": "inactive"},
      {"compound": "Cc1cccc(O)c1", "outcome": "inactive"},
      {"compound": "COC(=O)C(C)Oc1ccc(Oc2ncc(C(F)(F)F)cc2Cl)cc1", "note": "(stereo not given)", "outcome": "inactive"},
      {"compound": "CCCCCCOC(C)=O", "outcome": "inactive"},
      {"compound": "CC(O)CN", "note": "(stereo not given)", "outcome": "inactive"},
      {"compound": "O=C(O)c1cc(C(=O)O)c(C(=O)O)cc1C(=O)O", "outcome": "inactive"},
      {"compound": "CCCCOCCOCCOCCO", "outcome": "inactive"},
      {"compound": "CC(=O)CCC(=O)O", "outcome": "inactive"},
      {"compound": "CCCCOC(=O)C(C)OC(=O)CCC", "note": "(stereo not given)", "outcome": "inactive"},
      {"compound": "C[C@H](CCC(=O)O)[C@H]1CC[C@H]2[C@@H]3CC[C@@H]4C[C@H](O)CC[C@]4(C)[C@H]3CC[C@]12C", "outcome": "inactive"},
      {"compound": "Cc1ccc(C(C)(C)O)cc1", "outcome": "inactive"},
      {"compound": "O=C(c1ccc(OCCN2CCCCC2)cc1)c1c(-c2ccc(O)cc2)sc2cc(O)ccc12", "outcome": "inactive"},
      {"compound": "CC(O)COCC(C)O", "note": "(stereo not given)", "outcome": "inactive"},
      {"compound": "CCCCCCCCCCCCCC(=O)OCC", "outcome": "inactive"},
      {"compound": "NC(N)=S", "outcome": "inactive"},
      {"compound": "COc1ccc2[nH]cc(CCNC(C)=O)c2c1", "outcome": "inactive"},
      {"compound": "CCCCCC1CCC(=O)O1", "note": "(stereo not given)", "outcome": "inactive"},
      {"compound": "CC(C)(O)CCc1ccccc1", "outcome": "inactive"},
      {"compound": "O=C(O)c1ccccc1O", "outcome": "inactive"},
      {"compound": "CCOc1ccc(NC(C)=O)cc1", "outcome": "inactive"},
      {"compound": "OCC=Cc1ccccc1", "outcome": "inactive"},
      {"compound": "NC(=O)c1cnccn1", "outcome": "inactive"},
      {"compound": "CN1CCc2cccc3c2[C@H]1Cc1ccc(O)c(O)c1-3", "outcome": "inactive"},
      {"compound": "c1ccc(OCCOc2ccccc2)cc1", "outcome": "inactive"},
      {"compound": "CC(C)Cc1ccc(C(C)C(=O)O)cc1", "note": "(stereo not given)", "outcome": "inactive"},
      {"compound": "NC(=O)c1cccnc1", "outcome": "inactive"},
      {"compound": "CC(=O)N(C)C", "outcome": "inactive"},
      {"compound": "C1COCO1", "outcome": "inactive"},
      {"compound": "CN(C)CCCNCCCN(C)C", "outcome": "inactive"},
      {"compound": "C=C(C)C(N)=O", "outcome": "inactive"},
      {"compound": "CCCCCCCCCC(=O)OCC", "outcome": "inactive"},
      {"compound": "CN(C)C", "outcome": "inactive"},
      {"compound": "COc1ccccc1O", "outcome": "inactive"},
      {"compound": "CC12CCC(C1)C(C)(C)C2O", "note": "(stereo not given)", "outcome": "inactive"},
      {"compound": "O=C(O)c1cc2ccccc2cc1O", "outcome": "inactive"},
      {"compound": "CCCCCCCCCO", "outcome": "inactive"},
      {"compound": "c1ccc2scnc2c1", "outcome": "inactive"},
      {"compound": "CN(C)C(=O)Nc1ccccc1", "outcome": "inactive"},
      {"compound": "[O-]/[N+](=N\\O)c1ccccc1", "outcome": "inactive"},
      {"compound": "CC(=O)C1C(=O)C=C(C)OC1=O", "note": "(stereo not given)", "outcome": "inactive"}
    ]}
  ]
}
